From PubChem BioAssay
MITF act – activators of MITF-driven TRPM1 promoter activity in SK-MEL-5 cells; SK-MEL-5 TRPM1-promoter luciferase, 24 h; % of positive control, neutral wells = 0; activation, % at 12.5 µM; 300,000 compounds, 0.75% hits; AID 588334;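 active means mean activation of at least 80% with every replicate also reaching 80%; inconclusive means mean reaches 80% but some replicate falls short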;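 further: 0% = neutral control wells and 100% = parthenolide positive control wells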
HSF1 inh – HSF1 inhibition; activity change, negative = inhibition, % at 7.5 µM (by protocol); AID 2098; NIH3T3-HGL HSE-luciferase, MG132-induced, luminescence 8 h; stronger effect = lower value; 300,000 compounds, 0.77% hits;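 active means more than half of replicate wells show activity change below -50%, luminescence cut by over half; inconclusive means some wells, but at most half, below -50%; inactive means no replicate well below -50%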;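 further: luciferase reports HSF-1 transcriptional activity via heat shock element; 0% = median of DMSO wells and -100% = zero luminescence signal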
esBAF inh – inhibitors of esBAF chromatin remodeling in mouse ES cells; 350,000 compounds, 2% hits; Bmi1-luciferase knock-in reporter, 24 h; 100% = twice the neutral-well signal; reporter increase, % at 12.5 µM; in the data active means activation above about 40%; inconclusive means no clear call, values can overlap the other calls;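 further: 0% = median of the plate's neutral control wells and 100% = double that signal; a rise in the Bmi1 reporter signal indicates esBAF inhibition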
HSF-1 act – increases HSF-1 driven luciferase reporter signal. NIH3T3-HGL HSF-1 luciferase reporter, MG132, 8 h; 100% = twice DMSO control signal. activation, % at 9 µM. 300,000 compounds, 1.7% hits;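 active means mean replicate activation of at least 50% with a set share of replicates each reaching 50%; inconclusive means only one of those two conditions met; inactive means mean below 50% and too few replicates reaching it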;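 further: 0% = median of the neutral control wells and 100% = twice that signal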
Wnt bcat act – Wnt/beta-catenin pathway activation | Wnt/beta-catenin reporter cell assay, activator, plate reader | activation, % at 9.35 µM | 300,000 compounds, 1.2% hits; in the data active means activation above about 30%, passing the limit was not always enough; inconclusive means no clear call, values can overlap the other calls;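 further: 0% = neutral control wells and 100% = positive control wells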
The depositor's hits bear a star; ? = inconclusive; / = not tested or not shown; ! = a repeat was not active. Only some compounds are listed: those with a hit (about 3.9% of all), similar ones and a draw of the others.

SMILES	MITF act	HSF1 inh	esBAF inh	HSF-1 act	Wnt bcat act
CCc1sc(C(=O)Nc2ccc3c(c2)OCCO3)cc1Br	104*	25	51*	43	43*
O=C(CSc1nc(C2CCCCC2)nc2ccccc12)NCc1ccco1	-3	37	1	59*	-1
CCOC(=O)N1CCC(N2C(=O)c3ccccc3C2Nc2cc(C)cc(C)c2)CC1 (centres undefined)	-8	4	-6	29	-4
O=C(N/N=C/c1ccc2cccnc2c1)c1nc2ccccc2c(=O)[nH]1	67	4	46*	8	0
O=C(CSc1nnc(-c2ccc(F)cc2)c2ccccc12)Nc1ccccc1	15	54	/	83*	-10
C[C@H](CO)N1C[C@H](C)[C@@H](CN(C)C)Oc2ncc(/C=C/c3ccccc3)cc2C1=O	/	/	1	/	/
Cc1ccc(S(=O)(=O)Nc2ccc3c(c2)C(=O)N([C@H](C)CO)C[C@H](C)[C@H](CN(C)S(=O)(=O)c2c(C)noc2C)OCCCC[C@H](C)O3)cc1	/	/	-4	/	/
COc1cc(OC)cc(C(=O)NC(=S)Nc2nc(-c3cc4ccccc4o3)cs2)c1	21	-3	9	-2	19
O=C(Nc1ccc(Cl)cc1)Nc1ccccc1Sc1ncc([N+](=O)[O-])s1	-49	6	36	36	33*
CN(C)C(=O)C[C@H]1CC[C@H](NC(=O)C2CCC2)[C@H](CO)O1	/	/	1	/	/
CCC/C=N/Nc1nc2ccccc2s1	80	15	/	?	75*
COc1cccc(C(=O)Nc2nnc(-c3ccccc3)s2)c1	?	26	18	46	36*
Cc1cc2nc3ccc(=[N+](C)C)cc-3sc2cc1N	-95	44	/	58*	/
O=C(O)c1cc2cc(F)ccc2[nH]1	-19	-64*	0	-72	-16
Cc1cc2c(cc1S(=O)(=O)N1CCN(c3ccc(Cl)cc3)CC1)OCCN2C	/	5	5	3	-3
CO[C@@H]1CN(C)C(=O)c2cc(NS(=O)(=O)c3ccccc3C)ccc2OC[C@@H](C)N(S(C)(=O)=O)C[C@H]1C	/	/	6	/	/
Cc1cc(C)n(C(N)=NC(=O)c2ccc([N+](=O)[O-])cc2)n1	95*	26	?	43	10
C[C@@H]1CN([C@@H](C)CO)C(=O)c2cc(C#CCN(C)C)cnc2O[C@@H]1CN(C)C	/	/	1	/	/
COc1ccc(NC(=O)c2ccccc2NC(=O)C2CCCCC2C(=O)O)cc1 (centres undefined)	/	/	51*	/	38*
O=C1c2ccccc2C(=O)N1CCOc1cccc(Br)c1	19	32	41*	?	14
COc1ccc(CNc2nc3ccccc3n2CCN2CCOCC2)cc1	5	6	/	-21	-5
O=C(Nc1ccc(NC(=O)c2cccs2)cc1)c1cccs1	?	23	53*	43	6
CCN(C(=O)COC(=O)c1c2c(nc3ccccc13)/C(=C/c1ccccc1)CC(C)C2)C1CCS(=O)(=O)C1 (centres undefined)	-12	49	/	84*	-6
COc1ccc(NC(=S)Nc2cc(C)ccn2)c(OC)c1	25	20	68*	15	/
CNC[C@H]1Oc2c(NC(=O)c3cnccn3)cccc2C(=O)N([C@@H](C)CO)C[C@@H]1C	/	/	1	/	/
SMILES	MITF act	HSF1 inh	esBAF inh	HSF-1 act	Wnt bcat act
CCCC(c1nnnn1CC(=O)OCC)N(Cc1cc2c(C)cc(C)cc2[nH]c1=O)C1CCCC1 (centres undefined)	-5	66	-3	92*	/
COc1cccc(NC(=O)N(C)C[C@H]2Oc3ncc(C#Cc4cccnc4)cc3C(=O)N([C@H](C)CO)C[C@H]2C)c1	/	/	2	/	/
CC(=O)c1ccccc1NC(=O)COC(=O)c1c(C)nn(-c2ccccc2)c1C	29	/	33	/	42*
Nc1nc(N)c2sc3nc4c(cc3c2n1)CCC4	50	2	48*	13	/
CCOC(=O)c1c(NC(=O)CSc2nnc(-c3c[nH]c4ccccc34)n2CCOC)sc2c1CCCC2	/	10	9	10	-4
C/C=C/c1ccc([C@H]2[C@H](CO)N[C@H]2CN(C(=O)C2CCC2)C(C)C)cc1	/	/	1	/	/
c1ccc2oc(-c3[nH]ncc3CN3CCSCC3)cc2c1	-12	-7	/	-6	-1
Cc1onc(-c2ccccc2)c1C(=O)N=C(N)c1ccc(C(F)(F)F)cc1	/	40	/	82*	6
O=C(NCC[C@H]1CC[C@@H](NC(=O)C2CC2)[C@H](CO)O1)c1cc(Cl)cc(Cl)c1	/	/	0	/	/
COc1ccccc1CN1CC(C(=O)NCCN2CCNC2=O)CCC1=O (centres undefined)	-2	-73*	4	-79	0
CCn1c(SCCOc2ccc(Cl)cc2)nnc1-c1cccs1	/	19	-3	61*	-5
COC(=O)N1CCc2c(sc(NC(=O)C3COc4ccccc4O3)c2C(N)=O)C1 (centres undefined)	67	26	50*	44	14
O=C(C[C@H]1C=C[C@H](NS(=O)(=O)c2ccc(F)cc2)[C@H](CO)O1)NC1CCC1	/	/	6	/	/
COC(=O)c1ccc(-c2nc3ccccc3[nH]2)cc1	15	38	/	61*	/
O=C(C[C@H]1C=C[C@H](NC(=O)Nc2ccc(C(F)(F)F)cc2)[C@H](CO)O1)NCc1cccc(F)c1	/	/	23	/	/
Cc1ccc(-c2csc(N3C(=N)SCC3=O)n2)cc1	/	13	/	21	50*
S=C(Nc1ccc(-c2nc3ccccc3[nH]2)cc1)Nc1cccnc1	35	21	17	59*	25
CNC[C@@H]1Oc2ccc(NC(=O)Nc3ccccc3)cc2CC(=O)N([C@@H](C)CO)C[C@@H]1C	/	/	-6	/	/
O=C(CCl)Nc1cn(-c2ccccc2)nc1-c1ccc(F)cc1	-46	-84*	/	-85	2
CC(=O)Nc1ccc(CCc2nc3ccccc3[nH]2)cc1	/	4	3	14	1
COc1cc(/C=C/C(=O)OCC(=O)N2CCC(C)CC2)ccc1O	4	1	-4	-11	0
NS(=O)(=O)c1ccc(CNc2ccc3ccccc3n2)cc1	/	7	52*	23	8
COc1ccc(NC(=O)CN(C)C(=O)c2ccc(N3CCCCCC3)c([N+](=O)[O-])c2)cc1	7	23	2	67*	0
CC1CCN(C(=O)CNC(=O)c2ccc(Br)o2)CC1	71	/	27	/	38*
CN1C(=O)C2C(c3ccc(N(C)C)cc3)=NN(Cc3ccccc3)C2C1=O (centres undefined)	6	29	/	75*	1
COCC(=O)Nc1ccc2c(c1)OC[C@H](C)N(CCC(F)(F)F)C[C@@H](C)[C@@H](OC)CN(C)C2=O	/	/	-2	/	/
N#Cc1c(NC(=O)c2ccccc2)sc2c1CCC2	44	11	/	0	/
COc1ccccc1-c1cn(CC[C@H]2CC[C@@H](NC(=O)C3CC3)[C@H](CO)O2)nn1	/	/	4	/	/
Clc1ccc2ccc3cccnc3c2n1	15	-1	-4	-4	-1
CC(=O)c1sc(NCc2ccccc2)nc1C	28	24	21	47	5
